ROCK2 blocker – blocks human Rho kinase 2 activity; inhibition, % at 6 µM; AID 604; actives 0.35% (n = 60,000); purified ROCK2, Kinase-Glo ATP depletion luminescence; O75116;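 active = inhibition above the screen-wide mean inhibition plus 3 SD, cut at about 18% in these data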;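 note: plate controls were DMSO wells for no effect and Y-27632 control wells after no-enzyme background subtraction for full effect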
WNV protease inh – blocks West Nile virus NS2B-NS3 protease activity | P06935 | WNV NS2B-NS3 protease, fluorogenic substrate Ex360/Em465; hits give low values | z-score (no concentration beside the values) | actives 0.18% (n = 65,000) | AID 577; in the data active = z-score below about -3
SK-BR-3 tox 24h – SK-BR-3 proliferation inhibitors | SK-BR-3 viability, CellTiter-Glo ATP luminescence, 24 h; hits give low values | viability, % at 10 µM | actives 0.47% (n = 41,000) | AID 847;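 active = viability at or below the median of all test compounds minus 3 SD, in both replicates if run twice, cut at about 45% in these data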;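 note: 100% = median untreated cell wells and 0% = median positive control drug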
PKA kinase inh – blocks human protein kinase A activity; P17612; actives 0.1% (n = 65,000); AID 524; inhibition, % at 6 µM; PKA Kemptide phosphorylation, Kinase-Glo ATP luminescence;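 active = inhibition above the screen-wide mean inhibition plus 3 SD, cut at about 21% in these data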
Hsp90 block – displaces geldanamycin probe from tumor Hsp90; actives 0.35% (n = 64,000); NCI-N417 lysate Hsp90, Cy3B-geldanamycin FP displacement; P07900; inhibition, % at 30 µM;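 active = inhibition above 50%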;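 note: 0% = tracer plus lysate wells and 100% = tracer alone without lysate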
Her2 expr inh – Her2 kinase expression inhibition. P04626. SKBR-3 HER2 protein level, AlphaScreen, 18-24 h; hits give low values. HER2 level % of control, % at 10 µM. actives 0.69% (n = 65,000). AID 645;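 active = HER2 level under 5% of the carrier-only control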;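 note: 100% = DMSO carrier and 0% = 500 nM PU-H71 HSP90 inhibitor; lower value means stronger loss of Her2 protein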
Target sequence (P04626 whole entry, looked up): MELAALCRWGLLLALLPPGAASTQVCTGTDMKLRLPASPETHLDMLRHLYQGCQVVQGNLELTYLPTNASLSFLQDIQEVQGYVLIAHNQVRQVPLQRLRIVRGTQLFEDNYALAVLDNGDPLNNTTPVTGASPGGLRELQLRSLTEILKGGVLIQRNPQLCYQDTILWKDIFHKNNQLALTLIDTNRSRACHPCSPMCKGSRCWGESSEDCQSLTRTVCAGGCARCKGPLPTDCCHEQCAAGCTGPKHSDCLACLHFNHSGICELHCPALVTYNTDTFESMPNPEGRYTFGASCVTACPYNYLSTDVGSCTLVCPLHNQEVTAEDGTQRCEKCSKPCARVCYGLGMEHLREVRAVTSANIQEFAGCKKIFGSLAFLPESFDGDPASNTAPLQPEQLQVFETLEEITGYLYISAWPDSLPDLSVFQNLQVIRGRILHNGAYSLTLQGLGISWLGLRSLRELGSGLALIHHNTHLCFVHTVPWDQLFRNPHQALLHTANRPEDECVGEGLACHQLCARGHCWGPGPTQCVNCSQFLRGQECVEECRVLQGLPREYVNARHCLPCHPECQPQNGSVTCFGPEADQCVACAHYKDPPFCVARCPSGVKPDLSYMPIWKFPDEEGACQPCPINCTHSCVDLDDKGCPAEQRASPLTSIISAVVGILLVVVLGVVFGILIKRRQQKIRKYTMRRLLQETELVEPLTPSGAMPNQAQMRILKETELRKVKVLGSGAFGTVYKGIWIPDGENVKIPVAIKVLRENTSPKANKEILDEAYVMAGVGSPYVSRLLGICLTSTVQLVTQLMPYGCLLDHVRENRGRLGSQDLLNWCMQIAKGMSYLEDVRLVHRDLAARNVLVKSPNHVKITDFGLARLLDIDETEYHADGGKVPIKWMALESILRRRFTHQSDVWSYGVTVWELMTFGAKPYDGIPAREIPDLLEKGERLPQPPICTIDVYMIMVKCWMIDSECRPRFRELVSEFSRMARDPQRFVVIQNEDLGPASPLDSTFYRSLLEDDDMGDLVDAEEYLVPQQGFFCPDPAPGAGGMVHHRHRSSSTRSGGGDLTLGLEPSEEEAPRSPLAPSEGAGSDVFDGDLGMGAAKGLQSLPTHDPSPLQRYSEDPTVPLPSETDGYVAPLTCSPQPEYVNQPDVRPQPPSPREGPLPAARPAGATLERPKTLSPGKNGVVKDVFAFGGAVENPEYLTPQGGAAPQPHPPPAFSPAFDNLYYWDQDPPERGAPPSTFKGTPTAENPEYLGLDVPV
* hit, by the source's call. Shown are actives, neighbours in structure and some others; about 1.6% of the full set was active somewhere.

CS(=O)(=O)c1ccc(Cl)c(NC(=O)COC(=O)CNC(=O)c2ccc(Br)o2)c1 was read as ROCK2 blocker -3.2, WNV protease inh -0.17, PKA kinase inh 1.1, Hsp90 block -1.4 and Her2 expr inh -21.9*.
For CC(C)N(CCCNC(=O)C1CCN(S(=O)(=O)N2CCOCC2)CC1)Cc1ccccc1 the results were ROCK2 blocker 5.0, WNV protease inh -0.83, PKA kinase inh 6.1, Hsp90 block -4.3 and Her2 expr inh 82.9.
Screening CCOc1ccc(-c2noc(-c3ccncc3)n2)cc1OCC returned ROCK2 blocker 5.3, WNV protease inh 0.3, SK-BR-3 tox 24h 108.7, PKA kinase inh 11.2, Hsp90 block -4.7 and Her2 expr inh 110.3.
For c1ccc2c(-c3ccncc3)c[nH]c2c1 the results were ROCK2 blocker 89.4*, WNV protease inh 1.52, SK-BR-3 tox 24h 65.4, PKA kinase inh 65.3*, Hsp90 block -2.9 and Her2 expr inh 71.5.
For Cc1ccc(OCC(O)C(C)NC(C)C)c2c1CCC2 (stereo unspecified) the results were Hsp90 block -1.2.
`Cc1cccc(NC(=O)Cn2nnc(-c3cccs3)n2)c1C` gave ROCK2 blocker -4.5, WNV protease inh 0.67, SK-BR-3 tox 24h 102.2, PKA kinase inh 3.5, Hsp90 block 53.8* and Her2 expr inh 113.8.
Cn1c(SC2=CS(=O)(=O)c3ccccc32)nc2ccccc21 was read as ROCK2 blocker -2.5, WNV protease inh -0.25, SK-BR-3 tox 24h 107.8, PKA kinase inh -3.5, Hsp90 block -1.9 and Her2 expr inh -22.1*.
Cn1c(C(C#N)C(=O)c2ccco2)nc2ccccc21 (stereo unspecified) was read as ROCK2 blocker 3.1, WNV protease inh -0.36, SK-BR-3 tox 24h 129.4, PKA kinase inh 5.8, Hsp90 block -4.8 and Her2 expr inh -11.7*.
`CCC(C)n1c(SCC(=O)NC(=O)Nc2ccc3c(c2)OCCO3)nc2ccccc2c1=O` (stereo unspecified) gave ROCK2 blocker -7.5, WNV protease inh 0.66, PKA kinase inh -1.0, Hsp90 block -2.8 and Her2 expr inh 82.9.
Screening CSCC[C@H](NC(=O)NCc1ccc(F)cc1)C(=O)O returned ROCK2 blocker -3.7, WNV protease inh 0.87, SK-BR-3 tox 24h 100.0, PKA kinase inh 0.0, Hsp90 block 3.1 and Her2 expr inh -15.0*.
`CCC1CCCCN1c1nc(-c2ccncc2)nc2ccccc12` (stereo unspecified) gave ROCK2 blocker 15.3, WNV protease inh -0.39, SK-BR-3 tox 24h 104.6, PKA kinase inh 61.5*, Hsp90 block 2.1 and Her2 expr inh 110.2.
For O=C(NCCOC(=O)c1ccncc1)c1ccccc1 the results were ROCK2 blocker 2.6, WNV protease inh -0.7, SK-BR-3 tox 24h 90.5, PKA kinase inh 8.8, Hsp90 block -5.2 and Her2 expr inh 105.7.
CCC(=O)N1c2ccc(S(=O)(=O)CCC(=O)N3CCn4c3nc3ccccc34)cc2CC1C (stereo unspecified) was read as ROCK2 blocker 4.7, WNV protease inh 1.17, PKA kinase inh 11.3, Hsp90 block 0.9 and Her2 expr inh -14.5*.
CC(=O)Oc1cc2oc(=O)cc(C)c2cc1OC(C)=O was read as ROCK2 blocker -0.3, WNV protease inh 1.88, PKA kinase inh -3.0, Hsp90 block 57.8* and Her2 expr inh 87.5.
`CCOc1ccccc1-n1c(SCC(=O)Nc2ccc(CC)cc2)nc2n[nH]c(C)c2c1=N` gave ROCK2 blocker 4.3, WNV protease inh -0.83, SK-BR-3 tox 24h 30.5*, PKA kinase inh 6.0, Hsp90 block 1.5 and Her2 expr inh 24.6.
Screening CCCS(=O)(=O)N1CCCC(C(=O)N2CCC(Cc3ccccc3)CC2)C1 (stereo unspecified) returned ROCK2 blocker 3.6, WNV protease inh 0.06, PKA kinase inh 6.7, Hsp90 block -0.1 and Her2 expr inh 123.1.
`N#Cc1c(NC(=O)CSC2=NCCS2)sc2c1CCCC2` gave ROCK2 blocker -6.8, WNV protease inh 0.7, SK-BR-3 tox 24h 78.2, PKA kinase inh 2.3, Hsp90 block -14.5 and Her2 expr inh 101.4.
`CCOc1cc(C)nc(N2CCCC(C(=O)NCc3ccccc3F)C2)n1` (stereo unspecified) gave ROCK2 blocker 3.1, WNV protease inh -1.08, SK-BR-3 tox 24h 76.5, PKA kinase inh 9.9, Hsp90 block 2.0 and Her2 expr inh 62.1.
Nc1ncnc2c1nc(Br)n2C1OC2COP(=O)(O)O[C@@H]2C1O (stereo partly specified) was read as Hsp90 block -2.5.
Screening O=C(CSC1=NCCS1)Nc1nc2c(s1)CCCC2 returned ROCK2 blocker -1.7, WNV protease inh -0.03, SK-BR-3 tox 24h 42.5*, PKA kinase inh -3.2, Hsp90 block -11.0 and Her2 expr inh 65.7.
For CN1C(=O)c2cccc(NC(=O)CCc3ccccc3)c2C1=O the results were ROCK2 blocker 0.7, WNV protease inh 0.76, PKA kinase inh -7.5, Hsp90 block -4.5 and Her2 expr inh 93.4.
Screening CN(CC(=O)Nc1ccccc1Cl)C(=O)COC(=O)CNC(=O)c1ccc(Br)o1 returned ROCK2 blocker -8.4, WNV protease inh 0.41, PKA kinase inh -0.6, Hsp90 block -3.9 and Her2 expr inh 110.5.
`CCC1(O)CC2CN(CCc3c([nH]c4ccccc34)[C@@](C(=O)OC)(c3cc4c(cc3OC)N(C)C3[C@]45CCN4CC=C[C@@](CC)([C@@H](OC(C)=O)[C@]3(O)C(=O)OC)[C@H]45)C2)C1` (stereo partly specified) gave Hsp90 block 0.4.
Screening CCOC(=O)NC1(Nc2ccc(Cl)cn2)Oc2ccccc2O1 returned ROCK2 blocker -3.6, WNV protease inh 0.48, PKA kinase inh 6.3, Hsp90 block 50.1* and Her2 expr inh 88.9.
Screening COc1cccc(C2C(C#N)=C(N)Oc3cc(C)oc(=O)c32)c1OC (stereo unspecified) returned ROCK2 blocker 1.6, WNV protease inh -0.51, PKA kinase inh 6.6, Hsp90 block -1.1 and Her2 expr inh 113.2.
COc1ccc(-c2onc3ccc(Cl)cc23)cc1OC was read as ROCK2 blocker 11.4, WNV protease inh 0.26, SK-BR-3 tox 24h 93.2, PKA kinase inh 11.0, Hsp90 block -6.0 and Her2 expr inh 113.6.
`Cc1cc(C)n(-c2c(F)c(F)c(CN3CCOCC3)c(F)c2F)n1` gave ROCK2 blocker -1.0, WNV protease inh -0.64, SK-BR-3 tox 24h 96.9, PKA kinase inh 4.7, Hsp90 block -2.9 and Her2 expr inh -20.7*.
`CCCN(CC1CC1)c1nc(C)nc(Nc2c(Cl)cc(Cl)cc2Cl)c1Cl` gave Hsp90 block 0.7.
COc1ccc(C2C(C(C)=O)=C(O)C(=O)N2CCN(C)C)cc1OC (stereo unspecified) was read as ROCK2 blocker 4.5, WNV protease inh -0.23, SK-BR-3 tox 24h 90.1, PKA kinase inh 11.0, Hsp90 block -4.3 and Her2 expr inh 114.2.
Screening COC1(OC)N=C(N)C2(C#N)C(c3ccc4c(c3)OCO4)C12C#N (stereo unspecified) returned ROCK2 blocker 28.9*, WNV protease inh 1.13, SK-BR-3 tox 24h 98.8, PKA kinase inh 18.3, Hsp90 block -8.0 and Her2 expr inh 55.2.
Screening CNC(=O)OCc1cnc2ccc(OC)cc2c1COC(=O)NC returned Hsp90 block -2.3.
